An excerpt weighted towards active compounds, which were near 0.99% of everything screened.
Cardiac RTF inh: cardiac RTF calcium desensitization. actives 0.12% (n = 340,000). AID 493244. IANBD-labeled cardiac RTF, Ca2+ fluorescence. P19429+P45379. inhibition, % at 7.15 µM;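 active means inhibition above the mean inhibition of all tested compounds plus 3 SD, cut at about 17% in these data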;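 further: assay run at fixed EC70 calcium of 1.6 mM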
LANA-H2B inh: blocks KSHV LANA binding to histone H2A/H2B. inhibition, % (no concentration beside the values). AID 2629. actives 0.6% (n = 320,000). Q9QR71. cell-free LANA-H2A/H2B peptide, fluorescence polarization; in the data active means inhibition mostly above about 10%, no sharp cut-off; inactive means mostly below about 6.7%
Keap1-Nrf2 PPI: disrupts human Keap1 binding to Nrf2 peptide; Q14145; actives 0.15% (n = 340,000); AID 504523; Keap1 Kelch-Nrf2 peptide fluorescence polarization, 1536-well; inhibition, % at 9.4 µM; in the data active means inhibition above about 12%;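 further: human Keap1 Kelch domain with fluorescein labeled Nrf2 9mer peptide probe; 0% = neutral control wells and 100% = peptide positive control; higher means more block of Keap1 binding to Nrf2 peptide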
Target sequence (Q14145 whole entry, looked up, the tested form may be a part): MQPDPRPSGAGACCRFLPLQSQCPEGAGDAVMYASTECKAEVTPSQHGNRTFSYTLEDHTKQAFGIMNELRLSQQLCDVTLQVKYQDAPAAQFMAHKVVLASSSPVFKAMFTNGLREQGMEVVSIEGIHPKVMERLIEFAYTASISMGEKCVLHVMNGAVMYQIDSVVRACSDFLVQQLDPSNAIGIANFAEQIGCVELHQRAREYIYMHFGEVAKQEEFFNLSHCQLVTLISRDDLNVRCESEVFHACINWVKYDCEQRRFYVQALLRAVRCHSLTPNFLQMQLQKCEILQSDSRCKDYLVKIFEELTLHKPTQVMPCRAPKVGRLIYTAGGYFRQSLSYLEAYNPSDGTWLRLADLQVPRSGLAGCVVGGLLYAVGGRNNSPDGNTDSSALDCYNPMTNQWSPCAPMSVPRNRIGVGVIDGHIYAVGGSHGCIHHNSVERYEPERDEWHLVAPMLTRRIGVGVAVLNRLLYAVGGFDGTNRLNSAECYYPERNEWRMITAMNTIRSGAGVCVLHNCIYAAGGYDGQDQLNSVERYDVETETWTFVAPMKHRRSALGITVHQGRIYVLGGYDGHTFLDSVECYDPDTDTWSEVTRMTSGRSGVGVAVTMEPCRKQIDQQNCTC
cardiac RTF act: cardiac RTF calcium sensitization; AID 493008; IANBD-labeled TnC RTF fluorescence at EC20 calcium; 0% EC20 calcium, 100% full calcium; activation, % at 7.2 µM; actives 0.24% (n = 340,000); P19429+P45379;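 active means activation above the mean over all tested compounds plus 3 SD, cut at about 30% in these data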;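 further: rise in fluorescence read as greater calcium sensitivity of cardiac thin filaments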
LANA DNA inh: blocks KSHV LANA C-terminal domain binding to DNA. MBP-C-LANA/FAM-LBS DNA binding, fluorescence polarization. inhibition, % at 9 µM. actives 0.078% (n = 340,000). AID 504423;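 active means highest replicate inhibition at or above 60% at 9 µM, even if other replicates fall short; inactive means all replicates below 60% inhibition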;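 further: 0% = neutral control wells and 100% = 4 µM acridine orange control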
* hit, by the source's call; i = inactive; nt = not tested or not shown; + = active, no number; ! = not active in a repeat.

SMILES | Cardiac RTF inh | LANA-H2B inh | Keap1-Nrf2 PPI | cardiac RTF act | LANA DNA inh
O=c1cc(-c2ccccc2)oc2cc(O)c(O)c(O)c12 | 2 | nt | -1 | 2 | 4
CN(C)CCCN1c2ccccc2Sc2ccc(Cl)cc21 | 4 | 2.8*! | -5 | -3 | 0
COc1ccc(C2C=C(c3cccs3)Nc3nc(CCCO)nn32)cc1 (stereo unspecified) | nt | 74* | nt | nt | nt
Cc1ccc(S(=O)(=O)NCCC(=O)NCc2cccnc2)cc1 | -1 | 0 | -1 | 0 | 0
C[C@H]1CN([C@@H](C)CO)C(=O)c2cccc(NC(=O)Nc3ccc(C(F)(F)F)cc3)c2O[C@@H]1CN(C)S(=O)(=O)c1ccc(Cl)cc1 | -3 | 15* | -7 | 0 | 1
COc1cccc(=O)c2c(C)n(-c3cc(C)cc(C)c3)c(C)c12 | -3 | 5 | -5 | 3 | 2
CCCCCCCNC(=O)CN1C(=O)CSc2ccc(S(=O)(=O)N3CCOCC3)cc21 | -3 | -2 | 8 | -7 | 0
CN1C(=O)N(CC(=O)Nc2nccs2)C(=O)C12CCCCC2 | 7 | -4 | -6 | 0 | 1
Cn1c(=O)n(C)c2cc(/C=N/NC(=O)c3ccncc3)ccc21 | nt | 0 | nt | nt | nt
CC(C)Cc1nnc(NC(=O)CN2C(=O)C3CCCCC3C2=O)s1 (stereo unspecified) | -1 | 8 | 0 | 0 | 0
Cc1nc(N2CCc3ccccc3C2)[nH]c(=O)c1Cc1ccccc1 | -5 | 11* | -8 | 0 | -1
Cn1c2c(c(=O)n(C)c1=O)C(C(F)(F)F)(C(F)(F)F)N=C(CCC1CCCCC1)N2 | -2 | 2 | -1 | 45* | -1
Cn1c(=O)c(Nc2ccc(Cl)cc2)c2c3c(cccc31)C(=O)c1ccccc1-2 | nt | 66* | nt | nt | nt
Nc1c(/C=C2/C=CC(=O)C(O)=C2)c(=O)nc2sc(CC(=O)N3CCCC3)nn12 | -11 | 3 | -5 | 4 | 109*
COc1ccc2nc(NC(=O)Cn3cnc4ccccc4c3=O)sc2c1 | -22 | 177* | 3 | 3 | 1
CCOC(=O)/C(=C\c1ccc(N2CCC(c3ccccc3)=N2)cc1)C(C)=O | -66 | nt | 0 | 72* | 6
CCN1/C(=C/c2ccc3cc(C)ccc3[n+]2CC)Sc2cc(C)c(C)cc21 | -193 | nt | -6 | 36* | -39
COCc1c(C)cc(C)c(/C=N/O)c1C | -6 | 0 | -2 | 6 | -1
Cc1cccc(C)c1NC(=O)C1CCCCN1C (stereo unspecified) | 10 | 25*! | 8 | 2 | -2
C=CCn1c(SCC)nc(O)cc1=O | -9 | -8 | -5 | 9 | 2
CCC1=Nc2cc(C(=O)NCCN3CCOCC3)ccc2Sc2ccc(C)cc21 | -12 | 5.1* | -2 | -8 | 0
O=C1CCCC/C1=C\Nc1ccc(C(=O)O)c(O)c1 | -2 | -2 | -4 | 3 | 13
CC(=O)C1[C@H](N(C)C)CC2C3CC=C4CC(O)CC[C@]4(C)C3CC[C@@]21C (stereo partly specified) | -1 | 8 | -2 | -2 | -2
N#CC(C#N)=C1C=C2C=C(N3CCOCC3)CCC2CC1 (stereo unspecified) | i | nt | -102 | + | -17
CCN1C(=O)/C(=C/C=C2/Sc3ccccc3N2CCO)SC1=S | -3 | -4 | -8 | -2 | -1
SMILES | Cardiac RTF inh | LANA-H2B inh | Keap1-Nrf2 PPI | cardiac RTF act | LANA DNA inh
COc1cc(OC)c(-c2c3cc(O)c(=O)cc-3oc3cc(O)c(O)cc23)cc1OC | -488 | -175 | -199 | 894* | -32
CN(C)CCNc1ccc(CO)c2sc3ccc(O)cc3c(=O)c12 | -9 | nt | -10 | -3 | -11
N#C/C(=C\c1ccc(N2CCCCC2)o1)C(N)=O | -58 | -34 | -57 | 56* | -18
Cc1ccc(CN2CCN(C3CCC3)CC2CCO)cc1 (stereo unspecified) | 1 | 3 | -5 | 2 | 0
Cc1cc(C(=O)NCc2nc(-c3ccccc3)no2)ccc1[N+](=O)[O-] | 4 | -6 | -4 | 1 | -2
COc1ccccc1N=C(C)C1=C(O)CSC1=O | -2 | 7 | 2 | -6 | 2
Nc1c(C(=O)c2ccccc2)sc2nsc(SCCN3CCCC3)c12 | -29 | -2 | -15 | 10 | -5
COc1cccc(OC)c1C(=O)OCC(=O)N1CCC(Cc2ccccc2)CC1 | -1 | -2 | -3 | -2 | -4
C/C=C/C=C/[C@H]1Cc2cc(O)cc(O)c2O1 | nt | 6 | nt | nt | nt
NC(=O)c1cc[n+](CC2=C(C(=O)O)N3C(=O)[C@@H](NC(=O)C(c4ccccc4)S(=O)(=O)[O-])[C@H]3SC2)cc1 (stereo partly specified) | 8 | 5 | 23* | -9 | 102*
COC1CCCN(C(=O)c2cccc(OC3CCN(S(C)(=O)=O)CC3)c2)C1 (stereo unspecified) | 2 | -1 | 2 | -2 | -2
CS/C(=N\S(=O)(=O)c1ccc(N)cc1)NS(=O)(=O)c1cccs1 | -5 | -3 | 7 | -3 | 113*
CN1CCN(C(=O)c2cc3c(C(F)(F)F)nn(C)c3s2)CC1 | -6 | 17* | -6 | 1 | -2
CC1=Nc2ccccc2/C1=C\c1nc(-c2ccc(C(F)(F)F)cc2)oc1O | -45 | -1 | 0 | 156* | 4
COc1ccc(NC(=O)/C(C#N)=C\c2ccc(Br)o2)cc1 | -4 | 1 | -5 | 2 | 1
COc1ccc(-n2c(O)c(/C=N/NS(=O)(=O)c3cc(C)ccc3C)c3ccccc3c2=O)cc1OC | -70 | -10 | -117 | 114* | -6
Cc1cc(C)nc(N2CCCC(C(=O)NCc3cccc(C(F)(F)F)c3)C2)n1 (stereo unspecified) | -7 | 2 | 3 | -7 | 1
Cn1c(=O)[nH]c(=O)c2c1nc(NCCCn1ccnc1)n2Cc1ccccc1 | -4 | -4 | 3 | -3 | 2
COc1ccc(C(C(=O)NCCC(C)C)N(CCO)C(=O)c2snc(C(N)=O)c2N)cc1 (stereo unspecified) | -10 | 23* | -4 | 0 | 2
O=C(CN1CCN(Cc2ccc(Cl)cc2)CC1)N/N=C/c1cccc(F)c1 | nt | 2 | nt | nt | nt
COC1OC2COC(c3ccccc3)OC2C(=O)C1NC(=O)c1ccccc1 (stereo unspecified) | -2 | nt | -5 | -3 | 0
COc1ccc(N2C(=O)c3cccc4c(N(C)CCO)ccc(c34)C2=O)cc1 | -71 | 2 | -2 | 48* | 33

Screening data deposited in PubChem by several laboratories.
